For some assays here: Measured potencies and affinities stand elsewhere. Calls of active or inactive are those of the source. Unless noted, no rule for the calls is given here.
How the values were obtained:
[1] = antimalarial activity against Dd2 strain (AID 2302;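 active = growth inhibition above 50% at the single 2 µM test dose, taken to imply half-maximal potency below 2 µM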;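 also: 0% = DMSO untreated growth and 100% = chloroquine plus artemisinin killed control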); conditions: P. falciparum Dd2 in RBCs, LDH growth readout, 72 h; at 2 µM; active compounds read high
[2] = HepG2 cytotoxicity, primary screen, cytotoxicity control for P. falciparum antimalarial project, cell-based, ATP luminescence (AID 2303;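 active = inhibition above 50%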;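 also: 0% = DMSO wells and 100% = digitonin-killed cells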); conditions: HepG2 viability, 24-48 h, at 10 µM, active compounds read high
[3] = molecular target: L-lactate dehydrogenase (Plasmodium falciparum (isolate CDC / Honduras)) (UniProt Q27743); assay: PfLDH activity inhibition – cell lysate, 3D7 strain, counter-screen for P. falciparum growth inhibition project (AID 2304);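 also: 0% = vehicle and 100% = reference inhibitor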; conditions: P. falciparum 3D7 crude extract, LDH APAD/NBT absorbance; at 2 µM; active compounds read high
[4] = inhibition of 3D7 malaria parasite growth – strain 3D7 (AID 2306);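 also: 0% = DMSO wells and 100% = chloroquine plus artemisinin control wells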; conditions: P. falciparum 3D7 erythrocytic growth, LDH absorbance, 72 h; at 2 µM; active compounds read high
[5] = molecular target: Calcium-dependent protein kinase 1 (Plasmodium falciparum (isolate 3D7)) (UniProt P62344); assay: PfCDPK1 kinase inhibitors, biochemical, TCAMS library (AID 1159585; cut-off not given, nearly all actives have IC50 up to about 0.98 µM;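 also: inhibitors leave more ATP so luminescence rises with inhibition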); conditions: recombinant PfCDPK1, Kinase-Glo ATP depletion luminescence
[6] = molecular target: Plasmodium falciparum protein kinase 6 (PK6, PF3D7_1337100) (UniProt Q8IDW1); assay: PfPK6 kinase inhibitors, biochemical, TCAMS library (AID 1159586); conditions: recombinant PfPK6, Kinase-Glo ATP depletion luminescence
[7] = molecular target: Protein kinase 7 (PK7), Plasmodium falciparum 3D7 (PF3D7_0213400) (UniProt Q7YTF7); assay: inhibition of Plasmodium PK7 catalytic activity – biochemical, TCAMS antimalarial set, Kinase-Glo luminescence (AID 1159587); conditions: recombinant PfPK7, Kinase-Glo ATP depletion luminescence
[8] = molecular target: Calcium-dependent protein kinase 4 (Plasmodium falciparum (isolate 3D7)) (UniProt Q8IBS5); assay: PfCDPK4 kinase inhibitors, biochemical, TCAMS library (AID 1159588; cut-off not given, nearly all actives have IC50 up to about 0.91 µM); conditions: recombinant PfCDPK4, Kinase-Glo ATP depletion luminescence
Chain of Calcium-dependent protein kinase 4 (Plasmodium falciparum (isolate 3D7)) (Q8IBS5 whole entry, looked up): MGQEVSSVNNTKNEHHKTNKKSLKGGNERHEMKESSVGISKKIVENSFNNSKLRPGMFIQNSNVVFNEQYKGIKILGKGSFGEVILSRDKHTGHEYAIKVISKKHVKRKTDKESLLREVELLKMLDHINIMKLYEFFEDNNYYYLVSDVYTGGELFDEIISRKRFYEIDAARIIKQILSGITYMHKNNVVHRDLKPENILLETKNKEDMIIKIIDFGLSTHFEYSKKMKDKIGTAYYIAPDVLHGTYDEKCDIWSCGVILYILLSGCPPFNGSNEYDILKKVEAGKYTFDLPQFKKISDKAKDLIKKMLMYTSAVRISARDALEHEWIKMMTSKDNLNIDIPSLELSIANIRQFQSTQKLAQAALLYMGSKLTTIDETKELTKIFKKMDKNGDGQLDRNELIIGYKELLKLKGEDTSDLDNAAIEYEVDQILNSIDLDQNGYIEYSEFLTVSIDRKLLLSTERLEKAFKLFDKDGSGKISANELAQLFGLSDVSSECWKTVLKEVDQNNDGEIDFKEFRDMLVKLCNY

Chain of Plasmodium falciparum protein kinase 6 (PK6, PF3D7_1337100) (Q8IDW1 1-305): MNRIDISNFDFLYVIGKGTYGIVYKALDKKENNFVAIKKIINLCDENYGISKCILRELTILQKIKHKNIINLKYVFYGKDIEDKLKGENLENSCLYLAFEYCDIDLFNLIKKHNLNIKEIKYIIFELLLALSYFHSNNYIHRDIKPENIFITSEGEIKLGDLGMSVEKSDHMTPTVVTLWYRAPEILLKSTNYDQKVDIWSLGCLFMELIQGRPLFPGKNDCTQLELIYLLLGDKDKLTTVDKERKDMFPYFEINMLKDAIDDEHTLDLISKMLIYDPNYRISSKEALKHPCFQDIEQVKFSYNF
Chain of Protein kinase 7 (PK7), Plasmodium falciparum 3D7 (PF3D7_0213400) (Q7YTF7 1-343): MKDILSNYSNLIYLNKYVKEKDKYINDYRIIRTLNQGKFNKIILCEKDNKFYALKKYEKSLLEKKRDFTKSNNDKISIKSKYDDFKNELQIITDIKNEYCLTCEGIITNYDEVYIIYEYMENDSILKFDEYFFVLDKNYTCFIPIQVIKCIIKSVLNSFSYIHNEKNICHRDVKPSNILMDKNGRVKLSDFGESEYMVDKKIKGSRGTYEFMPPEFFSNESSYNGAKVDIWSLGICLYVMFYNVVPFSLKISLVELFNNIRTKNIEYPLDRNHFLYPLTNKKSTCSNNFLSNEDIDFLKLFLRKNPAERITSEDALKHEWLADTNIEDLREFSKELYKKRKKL
Chain of Calcium-dependent protein kinase 1 (Plasmodium falciparum (isolate 3D7)) (P62344 whole entry, looked up): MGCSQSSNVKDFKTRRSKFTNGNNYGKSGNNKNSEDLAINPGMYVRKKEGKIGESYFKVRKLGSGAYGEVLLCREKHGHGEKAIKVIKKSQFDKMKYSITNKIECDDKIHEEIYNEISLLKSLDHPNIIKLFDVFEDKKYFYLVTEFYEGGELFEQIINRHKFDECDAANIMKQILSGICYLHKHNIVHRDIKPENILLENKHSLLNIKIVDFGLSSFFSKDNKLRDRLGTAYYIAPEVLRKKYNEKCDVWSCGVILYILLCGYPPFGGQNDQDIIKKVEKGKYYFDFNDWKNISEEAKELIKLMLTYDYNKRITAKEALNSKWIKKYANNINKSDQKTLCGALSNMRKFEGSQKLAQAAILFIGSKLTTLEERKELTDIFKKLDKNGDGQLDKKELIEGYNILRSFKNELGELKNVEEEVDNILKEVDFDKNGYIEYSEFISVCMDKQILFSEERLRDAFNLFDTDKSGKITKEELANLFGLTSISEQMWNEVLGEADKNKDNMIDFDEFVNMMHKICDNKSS
Chain of L-lactate dehydrogenase (Plasmodium falciparum (isolate CDC / Honduras)) (Q27743 whole entry, looked up): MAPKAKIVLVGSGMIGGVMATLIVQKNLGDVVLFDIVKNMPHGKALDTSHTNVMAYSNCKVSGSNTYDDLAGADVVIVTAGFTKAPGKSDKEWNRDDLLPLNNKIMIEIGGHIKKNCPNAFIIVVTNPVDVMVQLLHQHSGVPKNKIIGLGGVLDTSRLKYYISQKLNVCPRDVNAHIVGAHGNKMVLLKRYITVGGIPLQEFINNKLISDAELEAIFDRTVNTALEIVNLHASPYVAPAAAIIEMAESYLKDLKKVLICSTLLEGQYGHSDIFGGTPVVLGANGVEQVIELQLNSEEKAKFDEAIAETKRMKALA

NC(=O)c1ccc(C(=O)Nc2cccc(-c3ccc(-c4nc5ccc(C(F)(F)F)cc5[nH]4)cc3)c2)cc1
active: growth inhibition [4] 100%
inactive: growth inhibition [1] 31% | inhibition [2] 35% | inhibition [3] -1% | outcome [5] | outcome [6] | outcome [7] | outcome [8]

CCCC(=O)c1cnc2c(OCCCc3cnc[nH]3)cccc2c1Nc1c(C)cccc1C
inactive: growth inhibition [1] 14% | inhibition [2] 20% | inhibition [3] 3% | outcome [5] | outcome [6] | outcome [7] | outcome [8]
active: growth inhibition [4] 98%

COc1ccc(OCc2ccccn2)c(C2CCN(CCCCNC(=O)c3ccc(NC(=O)c4ccc(Cl)cc4)cc3)CC2)c1
inactive: inhibition [2] 18% | inhibition [3] 4% | outcome [5] | outcome [6] | outcome [7] | outcome [8]
active: growth inhibition [1] 71% | growth inhibition [4] 98%

COc1ccc2c(NN=Cc3cccc(F)c3)cc(C)nc2c1
inactive: inhibition [2] 17% | inhibition [3] -4% | outcome [5] | outcome [6] | outcome [7] | outcome [8]
active: growth inhibition [1] 100% | growth inhibition [4] 101%

Cn1cc(C2CCN(CCCCNC(=O)c3sc(-c4ccc(C(F)(F)F)cc4)nc3CO)CC2)c2ccccc21
active: growth inhibition [4] 95%
inactive: growth inhibition [1] 15% | inhibition [2] 46% | inhibition [3] -3% | outcome [5] | outcome [6] | outcome [7] | outcome [8]

COc1c(C2CCN(CCCCNC(=O)c3ccc(C)c(-c4ccc(C(F)(F)F)cc4)c3)CC2)ccc2c1CCCC2
inactive: inhibition [3] -5% | outcome [5] | outcome [6] | outcome [7] | outcome [8]
active: growth inhibition [1] 79% | inhibition [2] 76% | growth inhibition [4] 86%

c1ccc2[nH]c(-c3ccc(-c4ccc(CNC5CC5)cc4)s3)nc2c1
inactive: growth inhibition [1] 19% | inhibition [2] 25% | inhibition [3] -7% | outcome [5] | outcome [6] | outcome [7] | outcome [8]
active: growth inhibition [4] 91%

CC(C)CCn1c(Sc2ccc(C#N)c([N+](=O)[O-])c2)nnc1-c1ccc(N(C)C)cc1
inactive: inhibition [2] 11% | inhibition [3] 3% | outcome [5] | outcome [6] | outcome [7] | outcome [8]
active: growth inhibition [1] 96% | growth inhibition [4] 97%

Oc1ccc(-c2ccccc2)cc1CN1CCCCCC1
active: growth inhibition [1] 85% | growth inhibition [4] 95%
inactive: inhibition [2] 6% | inhibition [3] 2% | outcome [5] | outcome [6] | outcome [7] | outcome [8]

O=C(NC1CCN(c2ncc(C(F)(F)F)cc2Cl)CC1)c1cccs1
inactive: inhibition [2] 15% | inhibition [3] -1% | outcome [5] | outcome [6] | outcome [7] | outcome [8]
active: growth inhibition [1] 65% | growth inhibition [4] 84%

Cn1nccc1C(=O)NCCNCc1cccc(-c2ccc(-c3nc4ccccc4[nH]3)cc2)c1
inactive: inhibition [2] 19% | inhibition [3] 4% | outcome [5] | outcome [6] | outcome [7] | outcome [8]
active: growth inhibition [1] 98% | growth inhibition [4] 100%

CN(Cc1ccc(C#N)cc1)C1CCN(c2cc(NC(=O)c3ccc(F)cc3)ccn2)CC1
active: growth inhibition [4] 86%
inactive: growth inhibition [1] 10% | inhibition [2] 24% | inhibition [3] -5% | outcome [5] | outcome [6] | outcome [7] | outcome [8]

Cc1ccoc1C(=O)Nc1cccc(-c2cccc(-c3nc4c(C)cccc4[nH]3)c2)c1
inactive: inhibition [2] 17% | inhibition [3] -3% | outcome [5] | outcome [6] | outcome [7] | outcome [8]
active: growth inhibition [1] 79% | growth inhibition [4] 101%

O=C(NC1CCC(N2CCCC(OCc3ccccc3)C2)CC1)c1cc2ccccc2[nH]1 (stereo not given)
inactive: growth inhibition [1] 11% | inhibition [2] 38% | inhibition [3] -1% | outcome [5] | outcome [6] | outcome [7] | outcome [8]
active: growth inhibition [4] 94%

CN(C)c1ccc(C2(c3ccccc3)N=C(N)N(CCCc3ccccc3)C2=O)cc1 (stereo not given)
active: growth inhibition [1] 97% | growth inhibition [4] 99%
inactive: inhibition [2] 4% | inhibition [3] 0% | outcome [5] | outcome [6] | outcome [7] | outcome [8]

O=S(=O)(Nc1cccc(CCN2CCC(N3CCCCC3)CC2)c1)c1cccc(C(F)(F)F)c1
inactive: growth inhibition [1] 13% | inhibition [2] 25% | inhibition [3] -1% | outcome [5] | outcome [6] | outcome [7] | outcome [8]
active: growth inhibition [4] 101%

Cc1nc2c(Nc3nc(-c4ccncc4)cs3)ncnc2n1-c1ccccc1Cl
active: growth inhibition [1] 96% | growth inhibition [4] 97%
inactive: inhibition [2] 14% | inhibition [3] 0% | outcome [5] | outcome [6] | outcome [7] | outcome [8]

O=C1CCCN1CCCNCc1ccc(-c2ccc(-c3nc4ccc(F)cc4[nH]3)s2)cc1
active: growth inhibition [1] 91% | growth inhibition [4] 100%
inactive: inhibition [2] 19% | inhibition [3] 0% | outcome [5] | outcome [6] | outcome [7] | outcome [8]

CCCN(Cc1ccc(C)cc1)Cc1cc(=O)c2cc(Cl)ccc2[nH]1
inactive: inhibition [3] 4% | outcome [5] | outcome [6] | outcome [7] | outcome [8]
active: growth inhibition [1] 91% | inhibition [2] 51% | growth inhibition [4] 86%

COc1ccc2c(NN=Cc3cccc(Cl)c3)cc(C)nc2c1
inactive: inhibition [2] 3% | inhibition [3] 3% | outcome [5] | outcome [6] | outcome [7] | outcome [8]
active: growth inhibition [1] 99% | growth inhibition [4] 103%

O=C(NC1CCN(Cc2ccccc2)CC1)c1ccc(-c2nc3cc(Cl)c(Cl)cc3[nH]2)s1
inactive: inhibition [2] 17% | inhibition [3] -1% | outcome [5] | outcome [6] | outcome [7] | outcome [8]
active: growth inhibition [1] 99% | growth inhibition [4] 103%

Cc1cccc2[nH]c(-c3ccc(-c4cccc(CNCCNC(=O)c5ccnn5C)c4)s3)nc12
inactive: inhibition [2] 17% | inhibition [3] -4% | outcome [5] | outcome [6] | outcome [7] | outcome [8]
active: growth inhibition [1] 87% | growth inhibition [4] 102%

CCOC(=O)c1ccc(NC(=O)Nc2cccc(-c3cccc(-c4nc5ccccc5[nH]4)c3)c2)cc1
inactive: inhibition [3] -3% | outcome [5] | outcome [6] | outcome [7] | outcome [8]
active: growth inhibition [1] 99% | inhibition [2] 76% | growth inhibition [4] 100%

COc1ccc(-c2ccc(NC(=O)c3ccc(F)cc3)cc2)cc1CNC(C)C
inactive: growth inhibition [1] 28% | inhibition [2] 24% | inhibition [3] 2% | outcome [5] | outcome [6] | outcome [7] | outcome [8]
active: growth inhibition [4] 97%

COc1cc(F)c2ncc(Cl)c(CCN3CCC(NCc4ccc5c(c4)NC(=O)CO5)CC3)c2c1
active: growth inhibition [1] 79% | growth inhibition [4] 95%
inactive: inhibition [2] 32% | inhibition [3] -2% | outcome [5] | outcome [6] | outcome [7] | outcome [8]

COc1ccc(-c2ccc(S(=O)(=O)Nc3cc4c(cc3OC(C)C)CCNCC4)cc2)cc1
active: growth inhibition [4] 86%
inactive: growth inhibition [1] -1% | inhibition [2] 16% | inhibition [3] 3% | outcome [5] | outcome [6] | outcome [7] | outcome [8]

Cc1ccc2nc3ccccc3c(NCCN3CCN(C)CC3)c2c1
inactive: growth inhibition [1] 6% | inhibition [2] 19% | inhibition [3] -7% | outcome [5] | outcome [6] | outcome [7] | outcome [8]
active: growth inhibition [4] 101%

CCN1CCN(c2cc(C)c3cc(NC(=O)c4ccc(OC)c(OC)c4)ccc3n2)CC1
active: growth inhibition [4] 90%
inactive: growth inhibition [1] 23% | inhibition [2] 28% | inhibition [3] 1% | outcome [5] | outcome [6] | outcome [7] | outcome [8]

O=C(c1ccc(F)c2ccccc12)N1CCc2cc3nccc(N4CCN5CCC[C@H]5C4)c3cc21
inactive: inhibition [2] -8% | inhibition [3] -5% | outcome [5] | outcome [6] | outcome [7] | outcome [8]
active: growth inhibition [1] 54% | growth inhibition [4] 90%

Cc1[nH]c(C)c(-c2ccc(OCc3ccc(OC(F)(F)F)cc3)nc2)c(=O)c1Br
inactive: inhibition [2] 10% | inhibition [3] 7% | outcome [5] | outcome [6] | outcome [7] | outcome [8]
active: growth inhibition [1] 97% | growth inhibition [4] 98%

CCOC(=O)c1ccc(NC(=O)Nc2cccc(-c3ccc(-c4nc5ccc(F)cc5[nH]4)cc3)c2)cc1
inactive: inhibition [2] 40% | inhibition [3] 1% | outcome [5] | outcome [6] | outcome [7] | outcome [8]
active: growth inhibition [1] 97% | growth inhibition [4] 101%

Cc1nc(-c2ccccc2)nc(N2CCN(C(=O)c3ccco3)CC2)c1Cc1ccccc1F
inactive: inhibition [2] 7% | inhibition [3] 1% | outcome [5] | outcome [6] | outcome [7] | outcome [8]
active: growth inhibition [1] 86% | growth inhibition [4] 95%

CCN(CC)C(=NC(N)=NCCCCCCN=C(N)N=C(Nc1ccc(Cl)cc1)N(CC)CC)Nc1ccc(Cl)cc1
inactive: inhibition [2] 1% | inhibition [3] 8% | outcome [5] | outcome [6] | outcome [7] | outcome [8]
active: growth inhibition [1] 96% | growth inhibition [4] 97%

O=C(Nc1cccc(-c2cccc(CN3CCCC3)c2)c1)c1ccc(Cl)cc1
active: inhibition [2] 50% | growth inhibition [4] 93%
inactive: growth inhibition [1] 32% | inhibition [3] 0% | outcome [5] | outcome [6] | outcome [7] | outcome [8]

CC(Cc1ccc(OCCCCOc2ccccc2)cc1)NCCc1ccc(Oc2ccccc2)cc1 (stereo not given)
inactive: inhibition [3] 5% | outcome [5] | outcome [6] | outcome [7] | outcome [8]
active: growth inhibition [1] 95% | inhibition [2] 99% | growth inhibition [4] 89%

CC(=O)Nc1cc(C(=O)Nc2cccc(-c3cccc(-c4nc5c(C)cccc5[nH]4)c3)c2)ccc1C
active: growth inhibition [1] 62% | growth inhibition [4] 100%
inactive: inhibition [2] 25% | inhibition [3] 1% | outcome [5] | outcome [6] | outcome [7] | outcome [8]

CN1CCN(c2ccc(Nc3c4ccccc4nc4ccccc34)cc2)CC1
active: growth inhibition [1] 94% | growth inhibition [4] 100%
inactive: inhibition [2] -3% | inhibition [3] -4% | outcome [5] | outcome [6] | outcome [7] | outcome [8]

CCCCCCNCCOc1ccc(-c2nc(-c3ccccc3)c(-c3ccccc3)[nH]2)cc1
inactive: growth inhibition [1] 39% | inhibition [2] 14% | inhibition [3] -4% | outcome [5] | outcome [6] | outcome [7] | outcome [8]
active: growth inhibition [4] 98%

O=C1C(=Cc2cc(Cc3ccccc3)ccc2O)SC(=S)N1Cc1ccccc1
active: growth inhibition [1] 53% | growth inhibition [4] 98%
inactive: inhibition [2] 16% | inhibition [3] -2% | outcome [5] | outcome [6] | outcome [7] | outcome [8]

O=C(Nc1ccc(OC2CCN(Cc3ccc(F)cc3)CC2)cc1)c1cccs1
inactive: inhibition [2] 6% | inhibition [3] -2% | outcome [5] | outcome [6] | outcome [7] | outcome [8]
active: growth inhibition [1] 52% | growth inhibition [4] 84%

From PubChem BioAssay
